# From article PMC7826789 (International Journal of Molecular Sciences, 2021)
# Legend:
# Conditions in all cases: Compound Concentration (nM):1000
# EPHB2 = system: EPHB2
# EPHB3 = system: EPHB3
# EPHB4 = system: EPHB4
# EPHB6 = system: EPHB6
# ERBB2 = system: ERBB2
# ERBB3 = system: ERBB3
# ERBB4 = system: ERBB4
# ERK1 = system: T1, ERK1
# T1 construct: gene MAPK3
# ERK2 = system: T2, ERK2
# T2 construct: gene MAPK1
# ERK3 = system: T3, ERK3
# T3 construct: gene MAPK6
# 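Also: KINOMEscan scanMAX binding as percent activity remaining versus control; lower means stronger binding.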
SMILES,Percent Control (EPHB2),Percent Control (EPHB3),Percent Control (EPHB4),Percent Control (EPHB6),Percent Control (ERBB2),Percent Control (ERBB3),Percent Control (ERBB4),Percent Control (ERK1),Percent Control (ERK2),Percent Control (ERK3)
COc1cc2ncn(-c3cc(O[C@H](C)c4ccccc4Cl)c(C(N)=O)s3)c2cc1OC [GSK237701A],90%,92%,85%,16%,100%,89%,63%,100%,100%,82%
CN(C)CCNC(=O)Nc1ccc(N(C)c2ccnc(Nc3ccc(CS(C)(=O)=O)cc3)n2)cc1.Cl [GW830900A],100%,100%,100%,28%,100%,93%,81%,100%,85%,94%
CCS(=O)(=O)c1ccc(OC)c(Nc2ncc(-c3cccc(OC)c3)o2)c1 [GW580509X],100%,100%,100%,3.3%,77%,54%,100%,100%,100%,100%
C[C@@H](Oc1cc(-n2cnc3ccc(OC4CCN(C)CC4)cc32)sc1C(N)=O)c1ccccc1Cl [GSK579289A],77%,95%,100%,75%,79%,85%,90%,59%,100%,97%
COc1cc2ncnc(Nc3ccc4c(cnn4Cc4ccccc4)c3)c2cc1OC.Cl [GW282449A],100%,100%,100%,12%,0%,0%,0%,100%,100%,100%
C/C(Nc1ccc(S(N)(=O)=O)cc1)=C1/C(=O)Nc2ccccc21 [GW335962X],100%,89%,86%,93%,100%,74%,100%,91%,100%,93%
COc1cccc(-c2c[nH]c3c(N/N=C/c4ccncc4)ncnc23)c1 [GW814408X],100%,100%,100%,2.7%,63%,13%,88%,100%,100%,19%
Cc1cc(O)cc(C)c1/C=C/c1cncc(C(N)=O)c1 [GW435821X],100%,100%,100%,6.6%,61%,43%,100%,100%,100%,100%
CN(C)c1cc2c(Nc3ccc4c(cnn4Cc4ccccc4)c3)ncnc2cn1 [GW282974X],100%,75%,85%,24%,0%,,24%,100%,37%,
CC(C)COC(=O)c1ccc2c(c1)/C(=C/Nc1ccc(S(N)(=O)=O)cc1)C(=O)N2 [GW416981X],100%,100%,100%,100%,26%,81%,50%,100%,100%,100%
COc1ccc2c(-c3ccnc(Nc4cccc(OC(F)(F)F)c4)n3)cnn2n1 [GW810372X],100%,100%,100%,83%,100%,65%,100%,100%,100%,100%
COc1cc(/C=N/Nc2ncnc3[nH]ncc23)ccc1O [GW578748X],100%,100%,100%,1.6%,57%,64%,100%,100%,100%,57%
COc1cccc(-n2ncc3c(N/N=C/c4ccncc4)ncnc32)c1 [GW784752X],100%,100%,100%,100%,68%,4.9%,83%,100%,100%,41%
CC1=C(C(=O)Nc2ccc3[nH]ncc3c2)C(c2ccc3ccccc3c2)CC(=O)N1 (centres unmarked) [GSK270822A],86%,89%,84%,86%,83%,100%,100%,66%,79%,100%
CN1CCN(C(=O)c2ccc(NC(=O)Nc3ccc(N(C)c4ccnc(Nc5ccc(CS(C)(=O)=O)cc5)n4)cc3)cc2)CC1.Cl [GW830263A],76%,100%,85%,4.3%,100%,85%,77%,100%,100%,100%
COc1ccc2[nH]c3c4[nH]c5ccc(OC)cc5c4c4c(c3c2c1)C(=O)NC4=O [GW296115X],84%,85%,84%,7.3%,100%,85%,59%,85%,76%,84%
Cl.O=C(O[C@H]1CN[C@H](C#Cc2cc3ncnc(Nc4ccc5c(cnn5Cc5ccccc5)c4)c3s2)C1)N1CCOCC1 [GSK200398A],100%,100%,96%,100%,0%,10%,0%,100%,100%,100%
COc1cc(N2CCN(C(C)C)CC2)ccc1Nc1nc(Nc2ccc(F)cc2C(=O)NC[C@@H](O)CO)c2cc[nH]c2n1 [GSK1392956A],100%,69%,81%,93%,85%,50%,73%,100%,99%,66%
NS(=O)(=O)c1ccc(N/N=C2\C(=O)Nc3ccc(-c4cnco4)cc32)cc1 [GW276655],100%,86%,84%,58%,91%,76%,66%,75%,77%,87%
COC(=O)Nc1nc2ccc(Oc3ccc(NC(=O)Nc4cc(C(F)(F)F)ccc4F)cc3)cc2s1.Cl [GW693917A],34%,81%,59%,9.4%,100%,45%,100%,100%,100%,66%

SMILES,Percent Control (EPHB2),Percent Control (EPHB3),Percent Control (EPHB4),Percent Control (EPHB6),Percent Control (ERBB2),Percent Control (ERBB3),Percent Control (ERBB4),Percent Control (ERK1),Percent Control (ERK2),Percent Control (ERK3)
NS(=O)(=O)c1ccc(N/N=C2\C(=O)Nc3ccc(Cl)cc32)cc1 [GW280670X],100%,100%,100%,82%,81%,72%,100%,100%,100%,100%
NS(=O)(=O)c1ccc(N/N=C2\C(=O)Nc3ccc(C(=O)NCc4ccncc4)cc32)cc1 [GW300657X],93%,98%,100%,16%,80%,53%,93%,100%,88%,87%
COc1cc(C)c(N(C)C(=O)CN(C)C)cc1Nc1nc(Nc2cccc(F)c2C(N)=O)c2cc[nH]c2n1 [GSK2219385],100%,93%,100%,74%,94%,57%,86%,65%,100%,90%
CCS(=O)(=O)c1ccc(OC)c(Nc2ncc(-c3cccc(F)c3)o2)c1 [GW621970X],100%,100%,99%,1.6%,88%,53%,100%,100%,100%,100%
NS(=O)(=O)c1ccc(Nc2ncc(-c3ccccc3)o2)cc1 [GW572399X],100%,94%,100%,35%,70%,74%,100%,100%,100%,100%
COc1ccc2cc(-c3c(-c4ccncc4)nc(-c4ccc(S(C)(=O)=O)cc4C)n3C)ccc2c1 [SB-633825],91%,80%,73%,74%,12%,84%,22%,91%,95%,42%
COc1ccc(COc2ccc(Cc3cnc(N)nc3N)cc2OC)cc1 [GW632580X],81%,73%,92%,100%,94%,85%,100%,95%,92%,87%
Nc1ncnc2occ(-c3ccc(NC(=O)Nc4cc(C(F)(F)F)ccc4F)cc3)c12 [GW770249X],11%,31%,36%,0.5%,67%,91%,100%,100%,100%,100%
Cl.O=C(Nc1ccc(Oc2ccc3[nH]c(NC(=O)c4ccccc4)nc3c2)cc1)Nc1cc(C(F)(F)F)ccc1F [GW709042A],76%,90%,84%,28%,92%,70%,100%,100%,100%,84%
O=C(Nc1n[nH]c2nc(-c3ccc(O)cc3)c(Br)cc12)C1CC1 [SB-725317],100%,100%,100%,57%,80%,32%,100%,100%,100%,100%
NS(=O)(=O)c1ccc(N/N=C2\C(=O)Nc3ccc(C(=O)NCCc4c[nH]cn4)cc32)cc1 [GW300660X],100%,100%,100%,37%,57%,86%,100%,100%,100%,100%
O=C1Nc2ccc(C(=O)c3ccco3)cc2C1=Cc1cc(Cl)c(O)c(Cl)c1 [GW406108X],100%,89%,98%,63%,83%,87%,100%,100%,94%,94%
COc1ccccc1-c1cc(/C=C2\C(=O)Nc3ncc(Br)cc32)cc(Br)c1O [GW442130X],100%,100%,100%,42%,100%,95%,100%,87%,100%,100%
Cl.O=C(Nc1ccc(Oc2ccc3[nH]c(NC(=O)c4ccco4)nc3c2)cc1)Nc1cc(C(F)(F)F)ccc1F [GW683134A],31%,99%,87%,3.2%,79%,77%,100%,100%,100%,90%
Cl.c1ccc(Cc2nc3ccc(Nc4ncnc5ccccc45)cc3[nH]2)cc1 [GR269666A],100%,100%,100%,81%,0%,20%,1.8%,100%,100%,100%
CCc1ccc(Oc2nccc(-c3c(-c4ccc(F)cc4)ncn3C3CCNCC3)n2)cc1 [SB-242719],95%,94%,98%,76%,20%,78%,99%,92%,100%,100%
COc1cc(C=NNc2ncnc3c2cnn3-c2ccccc2)ccc1O [GW513184X],93%,100%,100%,3.9%,81%,66%,100%,100%,82%,15%
CCn1c(-c2nonc2N)nc2c(C#CC(C)(C)O)nc(OCCNC)cc21.Cl [GSK949675],94%,100%,100%,90%,57%,79%,100%,93%,90%,100%
Cl.O=S1CCN(Cc2ccc(-c3ccc4ncnc(Nc5ccc(OCc6ccccc6)c(F)c5)c4c3)o2)CC1 [GW576924A],100%,100%,100%,100%,0%,58%,22%,100%,100%,100%
CC1=C(C(=O)Nc2ccc3[nH]ncc3c2)C(c2ccc(Cl)c(Cl)c2)CC(=O)N1 (centres unmarked) [GSK299115A],100%,98%,94%,99%,92%,100%,36%,72%,76%,77%
